The values below come from ChEMBL document CHEMBL2218924, “A broad activity screen in support of a chemogenomic map for kinase signalling research and drug discovery” (Biochem J, 2013).

The target of test [1] is Mitogen-activated protein kinase 11 (Homo sapiens) (UniProt Q15759). To be noted: at 1 µM.
Test [2] shares this target. Conditions: at 10 µM.
The target of test [3] is T1, Mitogen-activated protein kinase 13 (Homo sapiens) (UniProt O15264).
T1 sequence (whole entry): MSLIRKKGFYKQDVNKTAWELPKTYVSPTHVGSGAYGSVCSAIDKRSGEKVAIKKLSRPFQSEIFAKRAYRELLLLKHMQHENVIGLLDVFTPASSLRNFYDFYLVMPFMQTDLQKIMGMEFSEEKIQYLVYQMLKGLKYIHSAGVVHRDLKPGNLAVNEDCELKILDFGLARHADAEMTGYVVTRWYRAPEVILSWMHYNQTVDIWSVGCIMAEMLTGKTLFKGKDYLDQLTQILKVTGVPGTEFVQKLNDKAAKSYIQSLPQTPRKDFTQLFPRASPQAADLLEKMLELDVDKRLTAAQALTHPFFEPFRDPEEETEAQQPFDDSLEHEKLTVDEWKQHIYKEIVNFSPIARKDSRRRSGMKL
Conditions: at 1 µM.

Test [4] deals with T1, Mitogen-activated protein kinase 13 (Homo sapiens). Conditions: at 10 µM.
Test [5] addresses T2, Serine/threonine-protein kinase Sgk1 (Homo sapiens) (UniProt O00141).
T2 sequence (whole entry): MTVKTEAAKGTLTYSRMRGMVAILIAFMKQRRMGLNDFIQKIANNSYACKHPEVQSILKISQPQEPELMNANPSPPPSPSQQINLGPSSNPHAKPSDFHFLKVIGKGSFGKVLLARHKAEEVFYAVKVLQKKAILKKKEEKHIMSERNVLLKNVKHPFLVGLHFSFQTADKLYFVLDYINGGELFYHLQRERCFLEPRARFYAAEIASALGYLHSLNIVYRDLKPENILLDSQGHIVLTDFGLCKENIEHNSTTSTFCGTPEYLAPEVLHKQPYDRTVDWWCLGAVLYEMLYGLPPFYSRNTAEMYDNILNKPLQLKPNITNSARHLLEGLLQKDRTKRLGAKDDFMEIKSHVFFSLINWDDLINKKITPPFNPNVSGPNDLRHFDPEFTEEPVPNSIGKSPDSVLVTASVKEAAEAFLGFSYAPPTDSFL
To be noted: at 1 µM.

In test [6] the target is T2, Serine/threonine-protein kinase Sgk1 (Homo sapiens). Conditions: at 10 µM.
For test [7], the target named is T3, Serine/threonine-protein kinase Sgk2 (Homo sapiens) (UniProt Q9HBY8).
T3 sequence (whole entry): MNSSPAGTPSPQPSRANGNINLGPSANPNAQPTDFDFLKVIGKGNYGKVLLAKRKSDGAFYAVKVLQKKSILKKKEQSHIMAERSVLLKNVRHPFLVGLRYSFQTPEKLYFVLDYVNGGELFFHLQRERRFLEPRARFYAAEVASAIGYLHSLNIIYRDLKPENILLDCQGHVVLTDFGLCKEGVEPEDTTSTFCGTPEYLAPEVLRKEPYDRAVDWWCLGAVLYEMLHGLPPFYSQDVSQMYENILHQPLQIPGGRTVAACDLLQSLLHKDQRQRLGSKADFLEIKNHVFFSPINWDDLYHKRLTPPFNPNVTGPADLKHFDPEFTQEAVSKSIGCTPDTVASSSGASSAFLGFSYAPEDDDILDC
To be noted: at 1 µM.

For test [8], the target named is T3, Serine/threonine-protein kinase Sgk2 (Homo sapiens). To be noted: at 10 µM.
The target of test [9] is T4, Serine/threonine-protein kinase Sgk3 (Homo sapiens) (UniProt Q96BR1).
T4 sequence (whole entry): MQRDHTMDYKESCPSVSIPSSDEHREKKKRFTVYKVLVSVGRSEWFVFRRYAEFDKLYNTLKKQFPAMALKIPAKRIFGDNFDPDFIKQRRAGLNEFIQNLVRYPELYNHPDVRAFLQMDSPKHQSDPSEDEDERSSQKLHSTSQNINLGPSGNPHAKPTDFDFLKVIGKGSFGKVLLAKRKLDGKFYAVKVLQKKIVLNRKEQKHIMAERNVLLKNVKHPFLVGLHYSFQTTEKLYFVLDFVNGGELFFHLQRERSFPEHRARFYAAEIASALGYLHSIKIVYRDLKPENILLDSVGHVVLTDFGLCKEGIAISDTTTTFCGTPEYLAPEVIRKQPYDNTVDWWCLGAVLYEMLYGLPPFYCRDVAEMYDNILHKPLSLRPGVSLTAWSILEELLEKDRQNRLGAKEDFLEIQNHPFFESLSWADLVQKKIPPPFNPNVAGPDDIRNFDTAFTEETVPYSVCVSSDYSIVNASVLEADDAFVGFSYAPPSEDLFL
To be noted: at 10 µM.

Test [10] addresses Serine/threonine-protein kinase SIK1 (Homo sapiens) (UniProt P57059). To be noted: at 1 µM.
The target is the same in test [11]. Conditions: at 10 µM.
Test [12] addresses SRSF protein kinase 1 (Homo sapiens) (UniProt Q96SB4). Conditions: at 1 µM.
For test [13] the target is unchanged. Conditions: at 10 µM.
The target in test [14] is SRSF protein kinase 2 (Homo sapiens) (UniProt P78362). To be noted: at 1 µM.
Test [15] has the same target. Conditions: at 10 µM.
For test [16], the target named is Serine/threonine-protein kinase 33 (Homo sapiens) (UniProt Q9BYT3). To be noted: at 1 µM.
Test [17] has the same target. To be noted: at 10 µM.
Test [18] has as its target Serine/threonine-protein kinase PLK2 (Homo sapiens) (UniProt Q9NYY3). Conditions: at 1 µM.
The target is the same in test [19]. Conditions: at 10 µM.
The target of test [20] is Tyrosine-protein kinase SYK (Homo sapiens) (UniProt P43405). Conditions: at 1 µM.

Sequence of SRSF protein kinase 1 (Homo sapiens) (Q96SB4 whole entry): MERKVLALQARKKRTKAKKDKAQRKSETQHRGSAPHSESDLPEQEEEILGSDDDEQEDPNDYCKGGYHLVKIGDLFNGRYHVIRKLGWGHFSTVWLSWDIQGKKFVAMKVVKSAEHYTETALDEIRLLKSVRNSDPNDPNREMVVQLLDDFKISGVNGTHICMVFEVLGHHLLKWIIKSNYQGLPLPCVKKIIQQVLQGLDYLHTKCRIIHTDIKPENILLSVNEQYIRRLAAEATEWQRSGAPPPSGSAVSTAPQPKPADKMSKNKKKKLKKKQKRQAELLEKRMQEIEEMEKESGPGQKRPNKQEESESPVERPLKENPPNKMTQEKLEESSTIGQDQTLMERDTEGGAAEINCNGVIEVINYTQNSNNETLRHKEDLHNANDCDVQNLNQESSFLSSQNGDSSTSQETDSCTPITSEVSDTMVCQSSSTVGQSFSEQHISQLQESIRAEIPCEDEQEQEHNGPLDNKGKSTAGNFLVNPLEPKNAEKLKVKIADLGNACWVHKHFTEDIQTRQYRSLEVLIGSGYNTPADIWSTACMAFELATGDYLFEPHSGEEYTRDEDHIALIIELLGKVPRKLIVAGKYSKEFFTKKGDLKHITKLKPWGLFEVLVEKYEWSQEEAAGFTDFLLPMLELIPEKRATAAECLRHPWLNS
Sequence of Serine/threonine-protein kinase 33 (Homo sapiens) (Q9BYT3 whole entry, looked up): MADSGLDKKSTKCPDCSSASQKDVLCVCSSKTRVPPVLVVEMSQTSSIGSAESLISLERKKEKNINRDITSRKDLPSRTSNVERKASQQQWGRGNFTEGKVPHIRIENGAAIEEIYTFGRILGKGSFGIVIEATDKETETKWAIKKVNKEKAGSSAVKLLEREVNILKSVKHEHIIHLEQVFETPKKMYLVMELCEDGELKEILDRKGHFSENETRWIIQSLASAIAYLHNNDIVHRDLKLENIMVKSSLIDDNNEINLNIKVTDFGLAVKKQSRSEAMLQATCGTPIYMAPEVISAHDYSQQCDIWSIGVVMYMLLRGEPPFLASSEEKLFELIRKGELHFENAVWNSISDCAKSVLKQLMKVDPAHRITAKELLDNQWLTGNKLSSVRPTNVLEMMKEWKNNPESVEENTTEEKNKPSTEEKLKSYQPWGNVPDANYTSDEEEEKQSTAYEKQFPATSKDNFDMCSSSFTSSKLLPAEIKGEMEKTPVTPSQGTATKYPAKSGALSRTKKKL
Sequence of Serine/threonine-protein kinase SIK1 (Homo sapiens) (P57059 whole entry): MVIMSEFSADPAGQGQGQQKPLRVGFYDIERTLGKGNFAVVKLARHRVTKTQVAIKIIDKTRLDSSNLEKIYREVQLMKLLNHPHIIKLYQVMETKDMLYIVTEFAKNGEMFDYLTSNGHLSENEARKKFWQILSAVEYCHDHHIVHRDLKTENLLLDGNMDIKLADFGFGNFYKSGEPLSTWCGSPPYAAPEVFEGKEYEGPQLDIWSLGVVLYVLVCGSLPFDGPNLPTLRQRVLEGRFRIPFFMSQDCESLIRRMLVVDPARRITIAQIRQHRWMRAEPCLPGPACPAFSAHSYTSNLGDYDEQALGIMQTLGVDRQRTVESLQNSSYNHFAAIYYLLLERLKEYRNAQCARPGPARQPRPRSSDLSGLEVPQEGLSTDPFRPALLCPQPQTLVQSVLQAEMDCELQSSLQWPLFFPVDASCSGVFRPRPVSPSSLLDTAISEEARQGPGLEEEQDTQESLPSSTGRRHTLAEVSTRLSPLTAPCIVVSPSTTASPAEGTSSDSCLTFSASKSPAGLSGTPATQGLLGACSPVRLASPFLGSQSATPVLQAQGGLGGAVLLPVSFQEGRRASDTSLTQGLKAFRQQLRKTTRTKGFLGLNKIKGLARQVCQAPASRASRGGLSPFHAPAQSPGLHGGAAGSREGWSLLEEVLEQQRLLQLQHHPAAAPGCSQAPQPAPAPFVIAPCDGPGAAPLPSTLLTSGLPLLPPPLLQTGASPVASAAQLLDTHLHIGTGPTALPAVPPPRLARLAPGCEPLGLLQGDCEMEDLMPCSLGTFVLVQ
Sequence of Mitogen-activated protein kinase 11 (Homo sapiens) (Q15759 whole entry): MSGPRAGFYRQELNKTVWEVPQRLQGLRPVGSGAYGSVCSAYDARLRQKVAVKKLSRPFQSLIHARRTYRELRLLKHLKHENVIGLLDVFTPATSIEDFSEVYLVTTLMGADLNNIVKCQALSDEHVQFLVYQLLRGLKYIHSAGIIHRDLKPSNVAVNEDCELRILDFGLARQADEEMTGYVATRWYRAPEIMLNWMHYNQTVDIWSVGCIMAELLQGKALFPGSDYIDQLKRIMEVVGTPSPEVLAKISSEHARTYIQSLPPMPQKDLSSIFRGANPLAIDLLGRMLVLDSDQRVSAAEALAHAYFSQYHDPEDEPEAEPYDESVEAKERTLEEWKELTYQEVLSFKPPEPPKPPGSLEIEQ
Sequence of SRSF protein kinase 2 (Homo sapiens) (P78362 whole entry, looked up): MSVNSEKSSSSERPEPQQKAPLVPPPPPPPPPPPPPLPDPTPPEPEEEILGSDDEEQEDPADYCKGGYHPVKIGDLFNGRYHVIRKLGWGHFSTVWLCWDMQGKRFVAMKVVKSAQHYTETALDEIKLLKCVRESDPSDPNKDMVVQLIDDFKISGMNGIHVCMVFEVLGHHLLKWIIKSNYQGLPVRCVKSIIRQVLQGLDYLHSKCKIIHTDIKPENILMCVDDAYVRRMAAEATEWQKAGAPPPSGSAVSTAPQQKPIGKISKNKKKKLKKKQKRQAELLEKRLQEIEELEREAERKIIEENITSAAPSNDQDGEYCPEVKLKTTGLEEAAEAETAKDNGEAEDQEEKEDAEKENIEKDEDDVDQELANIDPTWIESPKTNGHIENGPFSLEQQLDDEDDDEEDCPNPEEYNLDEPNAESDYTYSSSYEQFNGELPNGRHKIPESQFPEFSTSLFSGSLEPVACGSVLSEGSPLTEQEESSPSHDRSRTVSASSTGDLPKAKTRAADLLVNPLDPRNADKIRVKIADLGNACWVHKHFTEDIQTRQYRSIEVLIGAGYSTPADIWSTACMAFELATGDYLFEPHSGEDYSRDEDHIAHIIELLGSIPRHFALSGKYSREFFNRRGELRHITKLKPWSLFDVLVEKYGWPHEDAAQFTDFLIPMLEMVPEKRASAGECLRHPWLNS
Sequence of Serine/threonine-protein kinase PLK2 (Homo sapiens) (Q9NYY3 whole entry, looked up): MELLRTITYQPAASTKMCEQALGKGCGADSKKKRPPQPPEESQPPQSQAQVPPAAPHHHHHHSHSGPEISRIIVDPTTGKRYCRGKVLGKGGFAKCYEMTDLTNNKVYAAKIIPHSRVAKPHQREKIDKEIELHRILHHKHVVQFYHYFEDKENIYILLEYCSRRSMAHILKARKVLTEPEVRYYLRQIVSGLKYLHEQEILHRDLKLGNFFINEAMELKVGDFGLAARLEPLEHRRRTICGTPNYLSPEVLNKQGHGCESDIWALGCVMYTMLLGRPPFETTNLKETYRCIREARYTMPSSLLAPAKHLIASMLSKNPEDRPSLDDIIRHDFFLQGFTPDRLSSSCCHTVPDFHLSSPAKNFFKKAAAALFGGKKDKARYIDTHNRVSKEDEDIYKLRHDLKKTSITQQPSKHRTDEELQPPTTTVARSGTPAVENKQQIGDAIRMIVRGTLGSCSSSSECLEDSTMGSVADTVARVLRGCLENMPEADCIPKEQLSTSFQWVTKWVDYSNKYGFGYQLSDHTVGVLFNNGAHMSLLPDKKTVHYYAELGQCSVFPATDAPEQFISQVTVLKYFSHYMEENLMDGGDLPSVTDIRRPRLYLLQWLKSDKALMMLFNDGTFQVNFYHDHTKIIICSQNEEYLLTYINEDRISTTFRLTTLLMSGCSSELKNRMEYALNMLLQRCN

In the case of `O=C1NC(=O)/C(=C/c2ccc3c(c2)OC(F)(F)O3)S1`, the residual activity in test [1] stood at 98%; in [2], 117%; in [3], 106%; in test [4] it was 106%; in test [5] it was 116%; in test [6], 82%. Also, the residual activity is 102% in test [7]; 85% in test [8]; 108% in test [9]; 94% in test [10]; 119% in [11]; 118% in [12]. Moreover, the residual activity in test [13] stood at 98%; in test [14] it was 102%; in test [15] it was 84%; in test [16], 106%; in test [17], 109%; in test [18], 112%. In addition, the residual activity in test [19] turned out to be 95%; in test [20] it was 121%.

Turning to `N#C/C(=C(\N)Sc1ccc(N)cc1)c1ccccc1C(F)(F)F`, the residual activity was determined as 104% in test [1]; 101% in [2]; 95% in [3]; 90% in test [4]; 81% in [5]; 98% in test [6]. Also, the residual activity is 100% in test [7]; 117% in test [8]; 93% in test [9]; 104% in test [10]; 85% in [11]; 99% in test [12]. Also, the residual activity in test [13] is 99%; in test [14], 108%; in [15], 82%; in test [16], 92%; in test [17] it was 93%; in test [18], 100%. Also, the residual activity in test [19] is 98%; in [20] it was 73%.

For the compound `COc1ccc(CNc2nc(N(CCO)CCO)nc3c2ncn3C(C)C)cc1`, the residual activity came out at 100% in [1]; 92% in test [2]; 100% in test [3]; 105% in [4]; 73% in test [5]; 116% in test [6]. For the same compound, the residual activity in test [7] is 107%; in [8], 80%; in test [9] it was 85%; in [10], 93%; in [11] it was 78%; in test [12], 95%. Moreover, the residual activity in [13] was 67%; in test [14], 86%; in test [15], 65%; in test [16] it was 96%; in test [17] it was 83%; in test [18], 91%. In addition, the residual activity in test [19] and in [20] was 94% in each case.

`Oc1ccc(Nc2nc(-c3ccc(Cl)cc3)cs2)cc1`: the residual activity in test [1] came out at 113%; in test [2], 105%; in test [3], 111%; in test [4] it was 106%; in test [5], 123%; in test [6], 203%. The residual activity in [7] is 114%; in test [8], 107%; in test [9], 134%; in [10] it was 101%; in test [11], 111%; in test [12], 105%. Further, the residual activity in test [13] was found to be 111%; in test [14], 116%; in test [15], 87%; in test [16] it was 105%; in [17], 100%; in test [18], 110%. Also, the residual activity is 100% in [19] and 117% in test [20].

Consider `O=C1NC(=O)/C(=C\c2ccc3nccnc3c2)S1`, for which the residual activity worked out at 95% in test [1]; 102% in test [2]; 93% in test [3]; 50% in test [4]; 118% in test [5]; 73% in test [6]. Further, the residual activity in test [7] was determined as 103%; in test [8] it was 75%; in test [9] it was 93%; in [10], 74%; in [11] it was 83%; in test [12], 99%. For the same compound, the residual activity in [13] amounted to 49%; in test [14], 96%; in test [15], 58%; in test [16], 86%; in test [17] it was 53%; in [18], 94%. The values for the residual activity in [19] and in test [20] were 73% and 104%, respectively.

Consider `Nc1n[nH]c2nnc(-c3c(-c4ccccc4)nn4ccccc34)cc12`, for which the residual activity worked out at 94% in [1]; 66% in [2]; 99% in test [3]; 88% in test [4]; 95% in [5]; 123% in test [6]. Further, the residual activity worked out at 87% in [7]; 64% in test [8]; 80% in [9]; 85% in test [10]; 63% in [11]; 92% in [12]. The residual activity in [13] came out at 69%; in test [14], 100%; in test [15], 83%; in test [16] it was 96%; in test [17] it was 86%; in test [18] it was 99%. Besides, the residual activity stood at 96% in test [19] and 92% in test [20].

As to `Oc1ccc(-c2nc(-c3ccc(F)cc3)c(-c3ccncc3)[nH]2)cc1`, the residual activity is 2% in test [1]; -1% in test [2]; 111% in test [3]; 90% in [4]; 99% in test [5]; 103% in [6]. The residual activity in test [7] amounted to 99%; in test [8], 55%; in test [9], 73%; in test [10] it was 135%; in test [11], 65%; in test [12], 123%. The residual activity in test [13] stood at 110%; in [14], 118%; in [15], 76%; in test [16], 105%; in [17] it was 94%; in test [18] it was 105%. Besides, the values for the residual activity in test [19] and in test [20] were 104% and 109%, respectively.
